Screens deposited in PubChem BioAssay by National Center for Advancing Translational Sciences (NCATS).
KAT2A inh – qHTS Assay for Inhibitors of GCN5L2. Potency, µM (highest dose often 58.9 µM), without a hit: at the top dose activity change, negative = inhibition, actives largely listed as inhibitors. Histone acetyltransferase KAT2A (Homo sapiens), Q92830. AID 504327, 2011. 0.21% of 390,000 active. GCN5L2 HAT assay, ThioGlo1 CoA-SH fluorescence; further: on the % scale 0 is the no-effect control and ±100 the full control effect
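qHTS, 1536-well. 20nM enzyme, pH 7.5 HEPES/EDTA/Tween-20 buffer; 15 min compound preinc., RT. Start: 75uM H3(1-25), 70uM AcCoA, 50uM ThioGlo1. Read Ex340/Em540 at t=0 (autofluorescence flag) and t=20 min.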
ERG Ets-DNA blk – qHTS for Small Molecule Inhibitors of the ERG Ets/DNA interaction; AID 624246, 2012; 0.028% of 370,000 active; Potency, µM (titrated, usually from 76.9 µM), without a hit: at the highest dose FP activity, negative = inhibition, usual class: inhibitors; Transcriptional regulator ERG (Homo sapiens), P11308; fluorescence polarization, His-ERG Ets domain / labelled DNA; active means well fitted inhibition curve with a large enough effect in the polarisation, with a control signal flat; inconclusive means small, poorly fitted or top-dose-only effect, or effect the other way, or a change in a side signal; inactive means no such curve, though single readings can be large or run the other way; the % refers to the polarisation;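 further: polarization taken with two DNA probes labelled with fluorescein and Texas red; % of control where 0% means no effect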
Target sequence (P11308 whole entry, looked up, the tested form may be a part): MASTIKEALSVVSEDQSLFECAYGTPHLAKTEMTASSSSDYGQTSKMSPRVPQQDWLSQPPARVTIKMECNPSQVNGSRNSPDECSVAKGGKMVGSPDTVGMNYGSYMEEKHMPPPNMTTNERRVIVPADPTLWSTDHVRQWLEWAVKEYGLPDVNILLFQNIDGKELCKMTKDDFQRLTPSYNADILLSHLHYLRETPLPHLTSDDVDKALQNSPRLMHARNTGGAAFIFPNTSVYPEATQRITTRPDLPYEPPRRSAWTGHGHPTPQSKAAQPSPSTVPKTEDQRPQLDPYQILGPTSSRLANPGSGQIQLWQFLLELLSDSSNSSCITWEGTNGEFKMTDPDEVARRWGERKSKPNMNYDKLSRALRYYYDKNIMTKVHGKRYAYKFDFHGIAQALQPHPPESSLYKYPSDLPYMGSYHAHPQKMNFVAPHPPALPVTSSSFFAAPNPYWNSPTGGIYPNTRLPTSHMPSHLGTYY
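His-tagged ERG Ets domain (1 uM in the protein solution; 300mM KCl, 50mM Tris-HCl, 1mM EDTA, 1mM DTT, pH 7.5) received compound, then a probe mix of 5 nM fluorescein-DNA and 100nM Texas-615-DNA. Fluorescence polarization was read for both dyes.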
APEX1 inh – qHTS Assay for Inhibitors of the Human Apurinic/apyrimidinic Endonuclease 1 (APE1) | recombinant APE1, TAMRA/BHQ-2 abasic DNA cleavage fluorescence | 0.35% of 350,000 active | Potency, µM (titrated, usually from 65.8 µM), for inactives: at the highest dose activity change, negative = inhibition, most hits filed as inhibitors | AID 2517, 2012 | DNA repair nuclease/redox regulator APEX1 (Homo sapiens), P27695;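 further: plate controls were vehicle for no effect and reference inhibitor for full effect; nearly all actives have a fitted effect of over 55% in size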
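Compound pre-exposure to 0.75 nM APE1, 15 min at ambient temperature. Reaction initiated with 50 nM TAMRA/BHQ-2 THF substrate, read immediately in kinetic mode, 525 nm excitation, 598 nm emission.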
BLM inh – qHTS Assay for Inhibitors of Bloom's syndrome helicase (BLM); Potency, µM (series often up to 56.1 µM), inactives show at the highest dose activity change, negative = inhibition, actives largely listed as inhibitors; recombinant BLM DNA unwinding, fluorescence dequenching; AID 2528, 2010; 0.2% of 350,000 active;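 further: plate controls were vehicle for no effect and no enzyme for full effect; nearly all actives have a fitted effect of over 35% in size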
WRN helicase inh – qHTS for Inhibitors of WRN Helicase; Bifunctional 3'-5' exonuclease/ATP-dependent helicase WRN (Homo sapiens), Q14191; WRN helicase unwinding, fluorescent forked duplex, kinetic; Potency, µM (series often up to 114 µM), for the others: at the top dose activity change, negative = inhibition, usual class: inhibitors; 0.46% of 360,000 active; AID 651768, 2012; further: on the % scale 0 is the no-effect control and ±100 the full control effect; nearly all actives have a fitted effect of over 55% in size
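WRN at 20 nM final preincubated with compound 15 min at room temperature; reaction started with 100 nM fluorophore/quencher forked duplex oligonucleotide and 2 mM ATP final. Unwinding followed kinetically by red fluorescence (ex 525, em 598 nm).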
RECQ1 helicase – qHTS Assay for Inhibitors of RecQ-Like Dna Helicase 1 (RECQ1); ATP-dependent DNA helicase Q1 (Homo sapiens), P46063; RECQ1 DNA unwinding, red fluorescence kinetic read; Potency, µM (series often up to 57.3 µM), without a hit: at the top dose activity, negative = inhibition, hits mostly inhibitors; 0.54% of 240,000 active;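 further: plate controls were vehicle for no effect and no enzyme for full effect; nearly all actives have a fitted effect of over 30% in size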
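RECQ1T1 50 nM; forked duplex (20 bp + 30-nt ss tails) 200 nM, ATP 2 mM final; pH 8.0, 2 mM MgCl2, 2.5 ug/ml poly(dI-dC); 15 min compound preincubation; discontinuous kinetic read over 2 h at RT.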
* = called active by the depositor; i = inactive; ? = inconclusive; · = no result shown; ! = repeats disagree; [ ] = another dose, or the depositor's remark. Compounds with a hit are over-represented: about 0.88% of the library has one in this group of screens. Unless noted, the call rests on the fitted dose curve; in most records, active means well fitted curve in the direction sought with a large enough effect; inconclusive means small, poorly fitted or top-dose-only effect, or another doubt; inactive means no such curve, though single readings can be large; an effect the other way counts as inactive or inconclusive. Potency means the concentration at half of the fitted maximal effect.

SMILES	KAT2A inh	ERG Ets-DNA blk	APEX1 inh	BLM inh	WRN helicase inh	RECQ1 helicase
O=C1c2ccccc2C(=O)N1CC(O)COc1ccc(Cl)cc1 (centres undefined)	1.1%	-0.9%	1.7%	-4.4%	2.7%	·
O=C(O)CN1C(=O)/C(=C\c2cc(Br)ccc2OCc2ccc(Cl)cc2)SC1=S	-26.2%	5.4%	-7.6%	-23.4%	56.2µM*	·
O=C(O)c1ccc(-c2nc(-c3ccccc3)c(-c3ccccc3)[nH]2)cc1	?	-1.8%	-0.5%	2.0%	39.8µM*	2.1%
Cn1c(SCC(=O)NCC2CCCO2)nc2scc(-c3ccccc3)c2c1=O (centres undefined)	-5.6%	-0.7%	24.4%	·	-3.5%	·
CCOCCCNC(=O)C1CCCN(c2ncnc3onc(C)c23)C1 (centres undefined)	-13.4%	-14.9%	·	1.3%	·	·
Cn1c(=O)c(C(=O)COC(=O)c2cc(-c3ccco3)nc3ccccc23)c(N)n(CC2CC2)c1=O	-24.8%	·	?	?	·	31.6µM*
CCCCOc1ccc(CNC(=O)C2CCCN(c3nnc(-n4c(C)ccc4C)s3)C2)cc1 (centres undefined)	-6.5%	1.1%	·	-2.4%	·	·
COc1ccc(C(=O)Nc2ccc3oc(-c4cc(Cl)ccc4Cl)nc3c2)cc1Br	-1.8%	1.0%	·	-21.5%	·	·
COc1ccc(C2=Nn3c(nnc3-c3cc(OC)ccc3OC)SC2)c(OC)c1	·	·	-0.8%	0.9%	·	-2.7%
CC12CCC(C1)C(C)(C)C2=O (centres undefined)	5.8%	·	·	1.6%	·	·
O=C(O)CN1C(=O)/C(=C\c2cc([N+](=O)[O-])ccc2OCc2ccccc2Cl)SC1=S	?	-0.8%	?	-14.5%	44.7µM*	·
O=C(NCC(O)CO)c1c(I)c(C(=O)NCC(O)CO)c(I)c(N(CCO)C(=O)CO)c1I (centres undefined)	·	·	2.0%[21 µM]	·	·	·
Cn1c(=O)[nH]c(=O)c2c1[nH]c(=S)n2CCCc1ccccc1	15.8µM*	?	8.3%	-1.7%	8.8%	·
O=C(N/N=C1\CCCc2ccccc21)c1cccc([N+](=O)[O-])c1	31.6µM*	·	-5.5%	-2.3%	-11.7%	-5.3%
CC(c1ccccc1)N(CCC(c1ccccc1)C1CCOC(C)(C)C1)C(=O)c1ccco1 (centres undefined)	-5.1%	1.1%	-2.0%	-9.2%	-5.5%	-8.3%
COc1cc(C(=O)NS(=O)(=O)c2ccccc2C)ccc1Cc1cn(C)c2ccc(NC(=O)OC3CCCC3)cc12	7.08µM*	·	-3.5%	-24.3%	·	?
CCOC(=O)NNc1ccc2nonc2c1[N+](=O)[O-]	-23.1%	-7.7%	?	-26.4%	50.1µM*	?
Cc1ccc(-n2nc3c(c2NC(=O)c2cccs2)CSC3)cc1	3.55µM*	·	-2.7%	-7.2%	-19.0%[57.1 µM]	-4.0%
Cc1cccc(NC(=S)NCc2cccs2)c1	-18.7%	-3.0%	23.9%	-5.8%	4.3%	i
COc1ccc(NC(=O)Cn2c(=O)n(-c3ccccc3)c(=O)c3c4c(sc32)CCCC4)cc1	-0.7%	0.2%	·	-4.2%	·	·
CSC1=NSC2=NC(=O)/C(=C\c3coc4ccccc4c3=O)C(=N)N12	-22.1%	·	-9.7%	-11.9%	56.2µM*	-3.2%
O=C1c2ccccc2C(=O)c2c1cccc2-n1nnc2ccccc21	-0.3%	3.4%	-6.0%	-2.1%	-3.9%	i
COC(=O)c1cccc(-n2sc3ccccc3c2=O)c1	1.58µM*	0.2%	15.3%	·	0.3%	·
O=C(N[C@@H]1c2ccccc2CC[C@@H]1OCc1ccccc1)c1ccc(C(F)(F)F)cc1	-3.2%	5.9%	14.3%	·	-11.8%	·
C[C@H](Cc1ccc(O)c(O)c1)[C@@H](C)Cc1ccc(O)c(O)c1	?	·	?	·	·	2.51µM*
SMILES	KAT2A inh	ERG Ets-DNA blk	APEX1 inh	BLM inh	WRN helicase inh	RECQ1 helicase
CCOc1ccc(/C=C2/SC(=S)N(CCC(=O)Nc3ccc(C(=O)O)cc3)C2=O)cc1	-5.9%	8.7%	7.52µM*	-27.0%	-9.0%[11.6 µM]	·
O=C(O)c1ccccc1Nc1cc(Cl)cc(Cl)c1	?	·	13.9%	1.1%	·	-5.3%
Cc1ccc(-n2cccc2/C=C2/C(=N)N3C(=NC2=O)SN=C3S(C)(=O)=O)cc1Cl	-18.3%	32.4%	17.4%	28.2µM*	?	-10.0%
COc1ccc2nc3cc(Cl)ccc3c(Nc3cc(CN4CCCC4)c(O)c(CN4CCCC4)c3)c2n1	-2.4%	·	15µM*	?	·	·
CC1Cc2ccccc2N1c1ncnc2c1nnn2Cc1ccccc1 (centres undefined)	22.4µM*	-12.3%	4.2%	-2.1%	5.9%	-8.6%
O=C(O)CC(Sc1n[nH]c(=S)s1)C(=O)O (centres undefined)	31.6µM*	-8.7%	?	3.0%	3.9%	1.3%
COc1ccccc1CNc1nc2c(S(=O)(=O)c3ccccc3)nnn2c2ccc(Cl)cc12	25.1µM*	2.6%	·	-2.6%	·	·
O=C(NCCCN1CCOCC1)c1cc(-c2cccs2)on1	-2.4%	9.0%	4.4%	-0.5%	-15.6%	-5.7%
CCCCNC(=O)c1sc(=S)n2c1[nH]c(=O)c1ccccc12	-11.4%	?	-3.1%	-0.2%	?	i
O=C1OC(c2ccccc2)=N/C1=C\C=C\c1ccco1	25.1µM*	-11.8%	?	-4.0%	-8.7%	?
CN1CCC(NC(=O)c2cnn3c2NC(=C2CC2)C=C3C(F)F)CC1	·	·	14.1%	·	·	·
